Here are results for nine molecules from PubChem BioAssay.

Experiment [1] is described as follows: reducers of endogenous Her2 protein level, primary screen, SKBR3 breast tumor cells, AlphaScreen, ATP viability (AID 461;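 active = Her2 level under about 52% in both replicate screens, with viability over 70% of control, limit read from the data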;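 for Her2 level: lower value means less Her2 protein in the cells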;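 for viability: percent of carrier control wells set as 100% viability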). The conditions noted are these: 18-24 h, measured here: SKBR3 viability, ATP luminescence, at 10 µM.
The target in experiment [2] is Receptor tyrosine-protein kinase erbB-2 (Homo sapiens) (UniProt P04626). The experiment is described as above. The conditions noted are these: 18-24 h, at 10 µM, stronger effect = lower value.
Chain of Receptor tyrosine-protein kinase erbB-2 (Homo sapiens) (P04626 whole entry, looked up): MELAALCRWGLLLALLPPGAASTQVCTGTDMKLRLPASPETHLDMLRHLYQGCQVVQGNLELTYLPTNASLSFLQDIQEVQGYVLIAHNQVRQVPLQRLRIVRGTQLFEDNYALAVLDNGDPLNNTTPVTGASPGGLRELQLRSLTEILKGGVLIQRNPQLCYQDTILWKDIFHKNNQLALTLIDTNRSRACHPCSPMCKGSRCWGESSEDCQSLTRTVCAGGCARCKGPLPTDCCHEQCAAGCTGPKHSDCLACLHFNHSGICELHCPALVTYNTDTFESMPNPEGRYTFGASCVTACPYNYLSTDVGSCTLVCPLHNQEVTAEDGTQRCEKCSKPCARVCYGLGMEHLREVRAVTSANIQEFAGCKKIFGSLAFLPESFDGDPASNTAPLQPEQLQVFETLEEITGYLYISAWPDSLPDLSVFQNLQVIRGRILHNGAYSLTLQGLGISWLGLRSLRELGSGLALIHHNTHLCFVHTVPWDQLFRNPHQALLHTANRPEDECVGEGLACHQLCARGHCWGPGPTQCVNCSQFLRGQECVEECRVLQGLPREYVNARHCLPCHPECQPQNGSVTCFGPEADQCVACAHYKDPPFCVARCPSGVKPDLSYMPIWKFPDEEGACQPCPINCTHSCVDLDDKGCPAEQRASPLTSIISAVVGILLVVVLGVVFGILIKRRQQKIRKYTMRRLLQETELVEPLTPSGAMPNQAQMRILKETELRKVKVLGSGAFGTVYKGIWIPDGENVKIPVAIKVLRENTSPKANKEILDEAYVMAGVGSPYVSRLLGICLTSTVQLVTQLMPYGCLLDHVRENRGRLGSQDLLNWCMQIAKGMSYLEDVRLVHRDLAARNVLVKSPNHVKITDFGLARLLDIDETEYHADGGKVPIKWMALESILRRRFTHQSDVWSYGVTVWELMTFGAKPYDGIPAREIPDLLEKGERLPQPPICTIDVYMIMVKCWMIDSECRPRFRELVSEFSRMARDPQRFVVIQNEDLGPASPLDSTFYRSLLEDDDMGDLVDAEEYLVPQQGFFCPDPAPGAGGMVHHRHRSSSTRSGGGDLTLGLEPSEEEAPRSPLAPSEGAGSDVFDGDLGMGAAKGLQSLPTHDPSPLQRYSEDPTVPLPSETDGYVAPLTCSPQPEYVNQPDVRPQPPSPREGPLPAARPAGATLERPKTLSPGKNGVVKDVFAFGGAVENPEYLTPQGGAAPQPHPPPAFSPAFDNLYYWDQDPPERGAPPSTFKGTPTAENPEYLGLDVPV
Experiment [3] in a line: SK-BR-3 cell growth inhibitors, pilot screen, 24 h, human (AID 572;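 active = viability at or below 10% of carrier control in both of two separate runs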;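 note: compound exposure lasted between 18 and 24 h rather than exactly 24 h; 100% = carrier-treated control wells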). The conditions noted are these: SK-BR-3 viability, CellTiter-Glo luminescence, at 10 µM, stronger effect = lower value. On the technique in general: ATP-based viability assays read luminescence as a measure of living cells.
Experiment [4] is described as follows: HUVEC growth inhibition – cell-based, human, primary screen (AID 575;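 active = viability at or below 30% in both replicate assays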;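 note: 100% = median of untreated cell wells with 0.1% DMSO on each plate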). The conditions noted are these: HUVEC proliferation, CellTiter-Glo luminescence, 72 h; at 10 µM; stronger effect = lower value.
The nature of experiment [5]: growth inhibitors of H69AR lung tumor, primary screen, human, duplicate replicates (AID 580;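 active = viability at or under a set limit in both replicates, limit being median viability minus 3 SD, cut at about 48% in these data, passing the limit was not always enough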;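 note: 100% = mean luminescence of untreated wells and 0% = no signal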). The conditions noted are these: H69AR lung tumor cells viability, ATP luminescence, 72 h; at 10 µM; stronger effect = lower value.
The nature of experiment [6]: reversal of MRP1-mediated doxorubicin resistance, pilot screen, H69AR cells, doxorubicin co-treatment (AID 601;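 active = viability loss from added drug above about 55%, and viability with drug at most 40%, in both replicates, limit read from the data, passing the limit was not always enough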). The conditions noted are these: CellTiter-Glo, 72 h, at 10 µM; for differential viability (reversal): stronger effect = higher value.
Experiment [7] can be described thus: 384-well plate pilot, post-Golgi transport modulator project, inhibition of yeast transport mutant growth (AID 636; in the data active = inhibition above about 31%). The conditions noted are these: absorbance 615 nm, about 18 h, stronger effect = higher value.
The nature of experiment [8]: growth suppression of yeast trafficking mutant, preliminary HTS, modulators of trafficking downstream of Golgi apparatus project, 1536-format plate, OD 615 nm (AID 637; in the data active = inhibition above about 30%). The conditions noted are these: yeast transport mutant growth, absorbance 615 nm, 18 h; stronger effect = higher value.
Experiment [9] is described as follows: OD615 S. cerevisiae growth inhibition, permissive medium, pilot counter-assay, permissive growth control for S. cerevisiae lifespan shortening project (AID 705;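 active = growth inhibition above 25% in both replicates, a cutoff set 3 SD above the mean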). The conditions noted are these: OD615, 24 h, at 10 µM, stronger effect = higher value.
Experiment [10] is described as follows: Restrictive medium S. cerevisiae growth inhibition, OD615, pilot screen of yeast lifespan reduction project, restrictive growth control (AID 706;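 active = growth inhibition above a set limit, 3 SD over mean compound inhibition, in both replicates, cut at about 43% in these data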;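 note: modified DeaD lifespan yeast strain shifted to restrictive glucose medium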). The conditions noted are these: OD615, 48 h, at 10 µM, stronger effect = higher value.
The nature of experiment [11]: viability gain of MRP-1-high H69AR cells under doxorubicin, pilot screen, MRP-1 activator project, CellTiter-Glo, duplicate (AID 807;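 active = viability increase at or above a cutoff of the median across tested compounds plus 3 SD, cut at about 8.5% in these data, passing the limit was not always enough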;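 note: compound pretreatment 18-22 h then 72 h combined with doxorubicin; 0% = doxorubicin alone and 100% = vehicle without doxorubicin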). The conditions noted are these: H69AR viability with doxorubicin, CellTiter-Glo luminescence; at 10 µM; stronger effect = higher value.
Experiment [12] is described as follows: growth suppression of beta-catenin knockout HCT116, pilot screen, human colon tumor cells (AID 823;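 active = cell viability at or below a set limit in both duplicate runs, the limit being the all-compound median minus 4 SD, cut at about 23% in these data, passing the limit was not always enough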;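 note: 0% = wells killed by 20 µM Hyamine and 100% = untreated DMSO cell wells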). The conditions noted are these: CellTiter-Glo, 60 h, at 10 µM, stronger effect = lower value.
Experiment [13] in a line: growth suppression of PTEN-deleted HCT116, pilot screen, cell-based, HCT116 clonal line, CellTiter-Glo (AID 824).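 Note: 0% = 20 µM Hyamine control and 100% = vehicle cell control.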 The conditions noted are these: 60 h, at 10 µM, stronger effect = lower value.
A short description of experiment [14]: inhibitors of the yeast RAM network, pilot screen, dse1pr::URA3 reporter, 5-FOA selection (AID 869;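 active = inhibition over a set limit, the all-compound mean plus 3 SD, in both replicate runs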;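 note: 0% = DMSO wells with no growth and 100% = 10 µM 1-NA-PP1 with full growth; RAM network block rescues cells from 5-FOA so hits raise OD615 growth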). The conditions noted are these: S. cerevisiae dse1pr::URA3 5-FOA growth, OD615, 2 d; at 10 µM; stronger effect = higher value; strain carries analog-sensitive mutant Cbk1 kinase.
Experiment [15] in a line: RAM signaling pathway blockade in yeast – S. cerevisiae, Pdr1DBD-CYC8 efflux-inhibited sensitized strain, primary screen (AID 1298;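 active = RAM network inhibition above 8.4% in each of two replicates, 3 SD over the compound average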;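 note: 0% = DMSO untreated cells without growth and 100% = 10 µM 1-NA-PP1 full growth; higher means more yeast growth rescued from 5-FOA killing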). The conditions noted are these: S. cerevisiae cbk1-as DSE1-URA3 strain, 5-FOA growth OD615, 2 d; at 50 µM; stronger effect = higher value.
Where [16] appears, read: H69AR cells + 2 uM doxorubicin, measured here: viability with 2 uM doxorubicin, stronger effect = lower value.
Setting [17] is: H69AR cells, compound alone cytotoxicity.

Broadly, the viability is a read-out of living cells in per cent, often relative to untreated cells. One may read the inhibition as the relative decrease from the control value, in per cent.

Inconclusive results are not listed. Activity calls are given as the source filed them.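 Rule for the calls, unless noted: active = viability at or below 27.92% in each of two runs, the all-compound median minus 4 SD; inconclusive = no clear call, values can overlap the other calls; inactive = the rest.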

For `COc1ccccc1NC1=C(C)C(=O)CC1`, the viability is 98% in experiment [1]; 98% (inactive) in experiment [3]; 90.4% (inactive) in experiment [4]; 88.7% (inactive) in [5]; 74.1% in [6] (setting [16]); 88.7% in experiment [6] (setting [17]). The viability is 75.4% (inactive) in experiment [12] and 85.5% (inactive) in experiment [13]. Besides, the Her2 level in experiment [2] was 72% (inactive). For the same molecule, the differential viability (reversal) in experiment [6] (H69AR cells + 2 uM doxorubicin) was 14.5% (inactive). The inhibition in [7] is -7.43% (inactive); in experiment [8], -0.67% (inactive); in experiment [14] it was 1.62% (inactive). The growth inhibition in experiment [9] was -1.07% (inactive); in [10], -11.9% (inactive). Further, the viability increase in [11] is -4.17% (inactive). In addition, in experiment [15], the RAM network inhibition is -0.26% (inactive).
On to `O=C1c2ccccc2C(Nc2ccc3c(c2)OCCO3)N1Cc1ccc2c(c1)OCO2` (stereo not drawn), for which the viability in experiment [1] was 91%; in experiment [3] it was 91% (inactive); in experiment [4], 64.8% (inactive); in experiment [5], 86.4% (inactive); in [6] (setting [16]) it was 90.4%; in experiment [6] (setting [17]) it was 86.4%. Also, the viability was 82.2% (inactive) in experiment [12] and 72.2% (inactive) in [13]. Further, the Her2 level in experiment [2] is 94.5% (inactive). In [6] (H69AR cells + 2 uM doxorubicin), the differential viability (reversal) was -4.04% (inactive). Moreover, the inhibition in experiment [7] is -5.73% (inactive); in experiment [8], 0.5% (inactive); in [14] it was 2.92% (inactive). Moreover, the growth inhibition in experiment [9] is -4.37% (inactive); in [10], 8.02% (inactive). Moreover, the viability increase in [11] is 0.68% (inactive). The RAM network inhibition in [15] was 4.31% (inactive).
Regarding `CCOC(=O)/C(C#N)=C(/C)c1ccc(OC)cc1`, the viability is 96% in experiment [1]; 96% (inactive) in [3]; 110% (inactive) in experiment [4]; 102% (inactive) in experiment [5]; 96.2% in experiment [6] (setting [16]); 102% in experiment [6] (setting [17]). In addition, the viability in [12] was 99.5% (inactive); in experiment [13], 99% (inactive). Moreover, in [2], the Her2 level was 104% (inactive). Also, the differential viability (reversal) in experiment [6] (H69AR cells + 2 uM doxorubicin) is 5.39% (inactive). The inhibition in experiment [7] is -2.53% (inactive); in [8] it was -7.74% (inactive); in [14], 1.11% (inactive). In addition, the growth inhibition was -14.7% (inactive) in experiment [9] and -5.52% (inactive) in experiment [10]. In addition, the viability increase in experiment [11] is 0.09% (inactive). Further, the RAM network inhibition in experiment [15] was 3.87% (inactive).
On to `CCOC(=O)N1CCN(C(=O)CSc2nnc(COc3ccccc3)o2)CC1`, for which the viability in experiment [1] is 92.5%; in experiment [3], 92.5% (inactive); in experiment [4], 95.2% (inactive); in experiment [5], 97.2% (inactive); in [6] (setting [16]), 88.2%; in experiment [6] (setting [17]), 97.2%. Moreover, the values for the viability in [12] and in experiment [13] were 99.4% (inactive) and 100% (inactive), respectively. The Her2 level in experiment [2] was 89.5% (inactive). Also, in experiment [6] (H69AR cells + 2 uM doxorubicin), the differential viability (reversal) was 9.01% (inactive). The inhibition in experiment [7] is 2.67% (inactive); in experiment [8], -7.21% (inactive); in experiment [14], -0.34% (inactive). Besides, the growth inhibition in experiment [9] was -8.08% (inactive); in experiment [10], 1.67% (inactive). Further, the viability increase in [11] is 1.41% (inactive). Further, in experiment [15], the RAM network inhibition is 7.1% (inactive).
Turning to `O=C(Cc1cccs1)Nc1ccccc1NC(=O)Cc1cccs1`, the viability was 81% in experiment [1]; 81% (inactive) in experiment [3]; 107% (inactive) in [4]; 94.7% (inactive) in experiment [5]; 91% in [6] (setting [16]); 94.7% in experiment [6] (setting [17]). In addition, the viability in experiment [12] is 92% (inactive); in experiment [13], 91.9% (inactive). Also, the Her2 level in experiment [2] was 87.5% (inactive). Further, the differential viability (reversal) in [6] (H69AR cells + 2 uM doxorubicin) is 3.74% (inactive). The inhibition in experiment [7] was -1.15% (inactive); in experiment [8], -7.83% (inactive); in experiment [14] it was 0.905% (inactive). The growth inhibition is -1.23% (inactive) in experiment [9] and -8.9% (inactive) in [10]. The viability increase in [11] is -4% (inactive). Moreover, the RAM network inhibition in [15] was -0.25% (inactive).
Consider `CCc1nnc(NC(=O)COC(=O)CN2C(=O)c3ccccc3C2=O)s1`, for which the viability in experiment [1] is 104%; in [3], 104% (inactive); in [4], 104% (inactive); in [5], 109% (inactive); in experiment [6] (setting [16]), 101%; in experiment [6] (setting [17]), 109%. Further, the viability in experiment [12] was 96.8% (inactive); in experiment [13], 89.8% (inactive). For the same molecule, in experiment [2], the Her2 level is 101% (inactive). The differential viability (reversal) in experiment [6] (H69AR cells + 2 uM doxorubicin) is 7.39% (inactive). Also, the inhibition in [7] was -9.32% (inactive); in experiment [8], -6.19% (inactive); in experiment [14], 0.785% (inactive). For the same molecule, the results for the growth inhibition in experiment [9] and in [10] were 2.25% (inactive) and 1.2% (inactive), respectively. The viability increase in experiment [11] was -1.95% (inactive). In addition, the RAM network inhibition in experiment [15] was 5.31% (inactive).
Consider `CC(C)(C)NC(=O)CC(CC(=O)O)c1ccccc1` (stereo not drawn), for which the viability is 112% in experiment [1]; 112% (inactive) in experiment [3]; 110% (inactive) in experiment [4]; 88.5% (inactive) in [5]; 97% in experiment [6] (setting [16]); 88.5% in experiment [6] (setting [17]). Besides, the viability in [12] was 106% (inactive); in [13], 101% (inactive). In addition, the Her2 level in experiment [2] is 117% (inactive). In addition, the differential viability (reversal) in [6] (H69AR cells + 2 uM doxorubicin) is -8.51% (inactive). Moreover, the inhibition in [7] was -4.27% (inactive); in [8], 7.67% (inactive); in experiment [14], 2.61% (inactive). Also, the figures for the growth inhibition in experiment [9] and in [10] were -11.7% (inactive) and 3.69% (inactive), respectively. The viability increase in experiment [11] was -0.99% (inactive). Also, the RAM network inhibition in experiment [15] is -1.67% (inactive).
With `COc1ccc(CCNC(=O)C2(C)CCC(=O)N2Cc2ccc3c(c2)OCO3)cc1OC` (stereo not drawn), the viability was 77.5% in [1]; 77.5% (inactive) in experiment [3]; 88.2% (inactive) in experiment [4]; 92.8% (inactive) in experiment [5]; 87.2% in experiment [6] (setting [16]); 92.8% in [6] (setting [17]). The viability in experiment [12] was 102% (inactive); in [13], 97.5% (inactive). Besides, in experiment [2], the Her2 level was 98% (inactive). In addition, in experiment [6] (H69AR cells + 2 uM doxorubicin), the differential viability (reversal) was 5.6% (inactive). In addition, the inhibition was -2.69% (inactive) in experiment [7], -5.17% (inactive) in experiment [8] and 0.985% (inactive) in experiment [14]. Further, the growth inhibition in experiment [9] is -13.9% (inactive); in [10], -25.8% (inactive). Further, the viability increase in experiment [11] is 0.26% (inactive). Moreover, the RAM network inhibition in experiment [15] was 1.36% (inactive).
For the molecule `CCCOC(=O)c1[nH]c2c(c1C)C(=O)CC(c1cc(OC)c(OC)c(OC)c1)C2` (stereo not drawn), the viability in experiment [1] was 89%; in [3], 89% (inactive); in experiment [4] it was 88.7% (inactive); in [5], 74.2% (inactive); in experiment [6] (setting [16]), 64.6%; in experiment [6] (setting [17]) it was 74.2%. In addition, the viability is 48.1% (inactive) in experiment [12] and 61.2% (inactive) in experiment [13]. Besides, in [2], the Her2 level was 79% (inactive). The differential viability (reversal) in [6] (H69AR cells + 2 uM doxorubicin) was 9.54% (inactive). The values for the inhibition in [7], in experiment [8] and in experiment [14] were -0.26% (inactive), -4% (inactive) and 2.23% (inactive), respectively. For the same molecule, the growth inhibition in experiment [9] was -16.2% (inactive); in [10], -14.6% (inactive). Also, the viability increase in [11] is 1.98% (inactive). Further, the RAM network inhibition in experiment [15] is 5.86% (inactive).
